Several values for one entry are separate records, joined by “and”; a condition that tells them apart may be missing. Equal values may be shown once. In all, about 260,000 compounds went through this assay and about 1,500 (0.58%) were called active. About 5% were inconclusive and are not listed.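 The calls were made as follows: active = inhibition above a set limit at one or more doses, reproduced on every date tested; inconclusive = results disagree between test dates, or hit never tested in dose response; inactive = the rest.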 These entries were drawn from the full list. Results with a measured potency or affinity are listed apart.
target: Virion infectivity factor (Human immunodeficiency virus type 1 group M subtype B (isolate BH10)) + Virion infectivity factor (Human immunodeficiency virus type 1 group M subtype B (isolate BRU/LAI)) + Virion infectivity factor (Human immunodeficiency virus type 1 group M subtype B (isolate PCV12)) + Virion infectivity factor (Human immunodeficiency virus type 1 group M subtype B (isolate HXB2)) + DNA dC->dU-editing enzyme APOBEC-3G (Homo sapiens) (UniProt P69720+P69721+P69722+P69723+Q9HC16); experiment: HIV-1 Vif–A3G interaction blockers – biochemical, TR-FRET, GST-Vif 1-94, biotin-A3G peptide, dose response retest, primary screen (AID 1117319); conditions: TR-FRET GST-Vif / biotin-A3G peptide binding; hits give high values;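 also: Vif residues 1-94 fused to GST binding biotinylated APOBEC3G peptide 110-148; 0% = full assay without inhibitor and 100% = GST in place of GST-Vif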

inhibition, inactive:
COc1ccccc1-c1nn(-c2ccccc2)cc1C(=O)NCC(c1ccco1)N1CCCC1 (stereo not drawn) 1.07%, CCOC(=O)N1CCN(S(=O)(=O)c2ccc(OC)c(Cl)c2Cl)CC1 3.84%, Fc1ccc2c(c1)c1n[nH]c(=S)nc1n2CCc1ccccc1 0.89%, O=C1C=C(Nc2ccccc2)C(=O)c2ccccc21 1.37%, O=C(Nc1ccc2c(c1)C(=O)c1ccccc1-2)c1ccccc1 4.11%, NC(Cc1ccc2nonc2c1)C(=O)O (stereo not drawn) 17.1%, O=C(c1ccccc1)N(Nc1ccccc1)c1ccccc1 11.5%, CC(C)C(=O)NN(C(=O)c1ccccc1)c1ccccc1 -2.08%, COc1ccc2cc(C#N)c(Nc3cccc(F)c3)nc2c1 -0.27%, S=c1[nH]nc(NC2CCCCC2)s1 2.41%, COc1cc(C2Nc3ccccc3C(=O)N2c2ccccc2OC)ccc1O (stereo not drawn) -3.51%, CCOc1cc(C2Nc3ccccc3C(=O)N2c2ccccc2)ccc1O (stereo not drawn) 24.7%, CCCCOC(=O)c1cccc(NC(=O)CCC(=O)O)c1 -3.12%, NC(=O)c1ncc(C(F)(F)F)cc1Oc1cccnc1 -3.05%, CCN(C(=O)COC(=O)CNC(=O)c1ccc2ccccc2c1)C1CCS(=O)(=O)C1 (stereo not drawn) 11.8%, CCc1ccc(NC(=O)C2CCN(S(C)(=O)=O)CC2)cc1 -4.22%, Cc1ccc(NC(=O)C2CC3CCC2C3)c(Br)c1 (stereo not drawn) -0.68%, COc1ccc(NC(=O)C(NC(C)=O)C(=O)NCc2ccccc2OC)cc1 (stereo not drawn) 19.8%, COc1cc2cccc(OC)c(=O)c2c(O)c1OC 4.6%, Oc1cccc2cc3cccc(O)c3c(O)c12 -5.93%, CCOC(=O)c1sc(NC(=O)Nc2ccc(F)cc2)nc1C 24.7%, Clc1ccccc1CN1CCN(c2ncccn2)CC1 -5.95%, Nc1ccc(N2CCCCC2)c(Cl)c1 19.8%, CC1CCC2(CC1)NC(=O)N(CC(=O)NCc1ccc(Cl)cc1)C2=O (stereo not drawn) -14%, O=C(CNC(=O)c1ccc(Br)cc1)N/N=C/c1ccc[nH]1 -7.5%, Cc1nc2ccccc2n1CC(=O)c1ccccc1 6.29%, Cc1nc2ccccc2c(-c2ccccc2)c1CC(=O)O -8.12%, CCOC(=O)c1cnc2c(cnn2C)c1Cl 6.51%, COc1cc(OC)c(-c2oc3ccccc3c(=O)c2O)c(OC)c1 4.4%, COc1cc(OC)c2c(c1)OC(c1ccc(OC)c(OC)c1)C(O)C2=O (stereo not drawn) 5.17%, COc1ccc(C(=O)OCCN=C2NS(=O)(=O)c3ccccc32)cc1OC 0.81%, CC12CCCc3c(O)cc(=O)n(c31)-c1ccccc12 (stereo not drawn) 0.05%, Cn1cccc1/C=C1\SC(=S)N(NC(=O)c2ccccc2O)C1=O 27.8%, COc1cc(/C=C2\SC(=S)N(NC(=O)c3ccccc3O)C2=O)ccc1O 5.15%, O=C(NN1C(=O)/C(=C/c2cccs2)SC1=S)c1ccncc1 -1.89%, CC(/C=C1\SC(=S)N(NS(=O)(=O)c2ccccc2)C1=O)=C\c1ccccc1 -6.38%, O=C1/C(=C/c2cccs2)SC(=S)N1NS(=O)(=O)c1ccccc1 -2.36%, O=C(NN1C(=O)/C(=C/C=C/c2ccccc2)SC1=S)c1ccncc1 10.1%, Cc1c(C(=O)NCc2ccccn2)sc2nc(-c3ccc(F)cc3)cn12 0.67%, Cc1ccc(NC(=O)CC2C(=O)NC3CCCCC3N2C(=O)c2ccc(F)cc2)cc1C (stereo not drawn) 1.01% and 26.2%, Cc1nn(Cc2cccc(Oc3ccccc3)c2)c(C)c1NC(=O)NC12CC3CC(CC(C3)C1)C2 -5.96%, Clc1ccc(CSc2cc3c(nn2)-c2ccccc2CC3)cc1Cl -6.32%, CC1(C(=O)OCC(=O)Nc2ccccc2Cl)CC1(Cl)Cl (stereo not drawn) -10.2%, Cc1c(Cl)ccc(S(=O)(=O)NCCN2CCOCC2)c1Cl 6.83%, O=CN1CCN(C2CC(=O)N(c3ccc(Br)cc3)C2=O)CC1 (stereo not drawn) 22.2%, Cc1ccc(Oc2ccccc2/C=C/C(=O)O)cc1 7.01%, COc1ccc(Cl)cc1NC(=O)c1noc2c1CCCC2 -11.1%, CC(C)(C)C1CCc2onc(C(=O)Nc3ccc(F)cc3F)c2C1 (stereo not drawn) 2.83%, Cc1ccc(NC(=O)c2noc3c2CCC3)cc1C -3.45%, COc1cc(NC(=O)c2noc3c2CCCC3)c(OC)cc1Cl 11.1%, O=C(Nc1ccccc1C(=O)N1CCOCC1)c1noc2c1CCCC2 -4.02%, COC(=O)c1ccccc1NC(=O)c1noc2c1CCCC2 3.34%, COC(=O)c1ccccc1NC(=O)c1noc2c1CC(C(C)(C)C)CC2 (stereo not drawn) -0.63%, CC(=O)c1ccc(NC(=O)c2noc3c2CCC3)cc1 -4.79%, CCS(=O)(=O)c1ccc(-c2csc(-c3ccc(Cl)cc3)n2)c(Cl)c1Cl 2.97%, CN(CCCNC(=O)CCCOc1cc(=O)n(C)c2ccccc12)Cc1ccccc1 4.88%, CN(C)C(CNC(=O)c1cccc(S(=O)(=O)NCc2ccccc2)c1)c1ccco1 (stereo not drawn) 0.14%, O=C(CC1SC(N2CCCC2)=NC1=O)Nc1ccc(C(=O)NCc2ccc(F)cc2)cc1 (stereo not drawn) 4.94%, COc1cc(OC)cc(-n2nnnc2SCC(=O)NCc2cccs2)c1 6.88%, O=C(O)CCCCCNS(=O)(=O)/C=C/c1ccccc1 1.37%, CCN(CC(=O)Nc1ccc(NC(C)=O)cc1)C(=O)/C=C/c1c(C)nn(-c2ccc(F)cc2)c1Cl 0.81%, COC(=O)c1ccccc1NC(=S)NC(=O)C1CC1 0.95%, COC(=O)c1ccccc1NC(=S)NC(=O)C1CCCCC1 -4.52%
